Test [1] concerns the target Lysosomal alpha-glucosidase (Homo sapiens) (UniProt P10253). Nature of the test: Confirmation of Inhibitors and Activators of Purified Human alpha-Glucosidase (AID 2115; active = well fitted curve in either direction with a large enough effect). An excerpt: NIH Chemical Genomics Center [NCGC]
NIH Molecular Libraries Probe Production centers Network [MLPCN]
Assay Submitter (PI): Wei Zheng
Alpha-glucosidase is responsible for hydrolysis of terminal, non-reducing 1,4-linked alpha-D-glucose residues with release of alpha-D-glucose. It is a lysosomal hydrolase that is required for the degradation of a small percentage (1-3%) of cellular glycogen in human. Deficiency of this enzyme results in glycogen-storage disease type II (GSDII), also referred to as Pompe disease, an autosomal recessive disorder. Structurally normal glycogen is accumulated in lysosomes and cytoplasm in affected patients, primarily in muscle tissues. Excessive glycogen storage within lysosomes may interrupt normal functioning of other organelles and leads to cellular injury. In turn, this leads to enlargement and dysfunction of the entire organ involved (eg, cardiomyopathy and muscle weakness). […]
This is a fluorogenic enzyme assay with 4-methylumbelliferyl-alpha-D-[…] as the substrate and human […] as the enzyme preparation. […] 4-methyllumbelliferone, can be excited at 365 nm and emits at 440 nm which can be detected by a standard fluorescence plate reader. […] The AC50 values were determined from concentration-response data modeled with the standard Hill equation. […]
(6) Detect the assay plate in a ViewLux plate reader (PerkinElmer) with Ex=365 nm and Em=440nm. […]

The nature of test [2]: qHTS for differential inhibitors of proliferation of Plasmodium falciparum line 7G8 (AID 1815).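 Note: parasite growth measured after three days of incubation.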 Background: Quantitative high-throughput screening tests each substance at several concentrations.
The nature of test [3]: qHTS for differential inhibitors of proliferation of Plasmodium falciparum line 3D7 (AID 1876). Note: potency is the fitted concentration of half-maximal effect.
A short description of test [4]: qHTS for differential inhibitors of proliferation of Plasmodium falciparum line Dd2 (AID 1882). Note: series mostly up to about 29 µM; nearly all actives have a fitted effect of over 65% in size. An outline of the steps:
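Dd2-infected erythrocytes (0.3% parasitemia, 2.5% hematocrit final) incubated with compound 72 h at 37 C, 5% CO2; lysed with saponin/Triton buffer containing SYBR Green I, incubated overnight in the dark, then read by fluorescence (485/535 nm). Normalized to 0.29 uM artemisinin and DMSO.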

Test [5] in a line: qHTS for differential inhibitors of proliferation of Plasmodium falciparum line W2 (AID 1883).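 Note: potency is the fitted concentration of half-maximal effect; parasites grown with compound for 72 h before lysis and staining.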 As to conditions: Plasmodium falciparum W2 proliferation inhibition.
Test [6] in a line: qHTS for differential inhibitors of proliferation of Plasmodium falciparum line HB3 (AID 1886).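 Note: parasites grown with compound for 72 h before SYBR Green readout.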 Note: potency is the fitted concentration of half-maximal effect. Particulars: Potency: Plasmodium falciparum HB3 proliferation inhibition.
The target in test [7] is Endonuclease 4 (Escherichia coli (strain K12)) (UniProt P0A6C1). The experiment in a line: Counterscreen for APE1 Inhibitors: qHTS Validation Assay for Inhibitors of Endonuclease IV (AID 1708). Note: potency is the fitted concentration of half-maximal effect. As to conditions: E. coli endonuclease IV, DNA cleavage fluorescence. An outline of the steps: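 E. coli EndoIV at 2 nM final, preincubated 15 min at room temperature with compound, then 50 nM TAMRA/BHQ-2 THF abasic-site duplex added. Buffer: 50 mM Tris-HCl pH 7.5, 50 mM NaCl, 2 mM MgCl2, 1 mM DTT, 0.01% Tween-20. Kinetic fluorescence increase, third minus first read.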
For orientation: The purpose of a counterscreen is to sort out artefacts and off-target activity.

A short description of test [8]: qHTS for differential inhibitors of proliferation of Plasmodium falciparum line GB4 (AID 1816).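 Note: parasite growth measured after 72 h incubation.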
A short description of test [9]: qHTS for differential inhibitors of proliferation of Plasmodium falciparum line D10 (AID 1877).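 Note: parasites grown with compound for 72 h before DNA staining.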
Test [10] is described as follows: qHTS Assay for Modulators of Human Peripheral Myelin Protein 22 (PMP22) Expression/Activity (AID 1967; active = well fitted curve in the direction sought with a large enough effect in the signal ratio; the % refers to the signal ratio). An outline of the steps: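 MSC80 mouse Schwann cells stably carrying Pmp22 promoter–green click beetle luciferase plus EF-alpha–red luciferase control were dosed for 24h at 37 °C. Dual-colour luminescence was filter-overlap corrected; %Activity came from green/red ratio versus untreated cells.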

Records with an inconclusive call do not appear. Activity calls are given as the source filed them. Unless noted, calls come from the whole dose curve; as a rule, active = well fitted curve in the direction sought with a large enough effect; inconclusive = small, poorly fitted or top-dose-only effect, or another doubt; inactive = no such curve, though single readings can be large; an effect the other way counts as inactive or inconclusive.

With `CCCCN1C[C@H](O)[C@@H](O)[C@H](O)[C@H]1CO`, the call in test [1] was inactive.
Take `NC(N)=NCc1cccc(I)c1`: the outcome in [2] and in [4] was inactive. The Potency is 8.91 µM (active) in [3], 10 µM (active) in test [5] and 6.31 µM (active) in test [6].
As for `CC(=O)OCC1=C(C(=O)O)N2C(=O)[C@@H](NC(=O)CSc3ccncc3)[C@H]2SC1`, the Potency in test [7] was 15.8 µM (active). Further, the compound was called inactive in test [2], in [8], in [9], in test [4] and in [10]. The Potency entry in [3] and in [6] was “inactive” each time.

Source of the values: PubChem BioAssay (NCATS).
